Assay results from PubChem BioAssay AID1159580 (chemical genetic matrix, 2015).
“And” between values parts separate entries of the source, which are not always exact repeats. Equal entries are not always repeated. Hit rate of the full screen: of about 5,500 compounds, about 2,000 (36%) were called active. Inconclusive results (about 18%) are left out. Cut-off read from the data, not from the text of the source: active = normalized growth mostly below about 0.91 (no sharp cut-off); inconclusive = no clear call, values can overlap the other calls; inactive = mostly above about 0.92. The list shows a part of the results.

Test: chemical genetic growth profiling, strain panel (AID 1159580);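 note: tested at 20 µM; growth read once vehicle control cultures reached saturation at 30 °C; 1 = growth at the plate median or of vehicle wells; lower values mean less growth of the strain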
Conditions: S. cerevisiae deletion strains, growth OD

Measured: normalized growth

CCC(=O)c1c(O)cc(O)cc1O
inactive: locus YAL013W, strain DEP1, stronger effect = lower value 1.01 | locus YAL021C, strain ccr4, stronger effect = lower value 0.953 | locus YAL026C, strain drs2, stronger effect = lower value 0.975 | locus YAL030W, strain snc1, stronger effect = lower value 0.983 | locus YBL061C, strain skt5, stronger effect = lower value 0.98 | locus YBR009C, strain hhf1, stronger effect = lower value 1.03 | locus YBR021W, strain FUR4, stronger effect = lower value 1.03 | locus YBR023C, strain chs3, stronger effect = lower value 0.994 | locus YBR171W, strain sec66, stronger effect = lower value 0.979 | locus YBR229C, strain ROT2, stronger effect = lower value 0.994 | locus YBR231C, strain swc5, stronger effect = lower value 0.987 | locus YBR279W, strain paf1, stronger effect = lower value 0.992 | locus YCL011C, strain gbp2, stronger effect = lower value 0.989 | locus YCL016C, strain dcc1, stronger effect = lower value 0.974 | locus YCL029C, strain bik1, stronger effect = lower value 0.982 | locus YCL069W, strain vba3, stronger effect = lower value 0.992 | locus YCR088W, strain abp1, stronger effect = lower value 0.991 | locus YDL005C, strain med2, stronger effect = lower value 0.977 | locus YDL035C, strain GPR1, stronger effect = lower value 1.01 | locus YDL040C, strain nat1, stronger effect = lower value 0.99 | locus YDL074C, strain BRE1, stronger effect = lower value 1 | locus YDL101C, strain DUN1, stronger effect = lower value 1.01 | locus YDL134C, strain PPH21, stronger effect = lower value 1.01 | locus YDL185W, strain tfp1, stronger effect = lower value 0.972 | locus YDL192W, strain arf1, stronger effect = lower value 0.981 | locus YDR001C, strain nth1, stronger effect = lower value 0.987 | locus YDR069C, strain doa4, stronger effect = lower value 0.983 | locus YDR101C, strain arx1, stronger effect = lower value 0.975 | locus YDR137W, strain rgp1, stronger effect = lower value 0.968 | locus YDR150W, strain NUM1, stronger effect = lower value 1 | locus YDR159W, strain sac3, stronger effect = lower value 0.995 | locus YDR162C, strain NBP2, stronger effect = lower value 1 | locus YDR195W, strain ref2 0.955 | locus YDR297W, strain sur2, stronger effect = lower value 0.982 | locus YDR318W, strain mcm21, stronger effect = lower value 0.977 | locus YDR334W, strain swr1, stronger effect = lower value 0.979 | locus YDR335W, strain msn5, stronger effect = lower value 0.986 | locus YDR388W, stronger effect = lower value 0.981 | locus YDR392W, strain spt3, stronger effect = lower value 0.968 | locus YDR502C, strain sam2, stronger effect = lower value 0.979 | locus YEL003W, strain gim4, stronger effect = lower value 0.99 | locus YEL037C, strain rad23, stronger effect = lower value 0.982 | locus YEL061C, strain CIN8 (second series), stronger effect = lower value 0.992 | locus YEL061C, strain CIN8, stronger effect = lower value 1 | locus YER015W, strain faa2, stronger effect = lower value 0.991 | locus YER016W, strain bim1, stronger effect = lower value 0.968 | locus YER110C, stronger effect = lower value 0.979 | locus YER111C, strain swi4, stronger effect = lower value 1 | locus YER155C, strain BEM2 (second series), stronger effect = lower value 0.983 | locus YER155C, strain BEM2, stronger effect = lower value 0.989 | locus YER167W, strain BCK2, stronger effect = lower value 1.01 | locus YFR010W, strain ubp6, stronger effect = lower value 0.998 | locus YGL078C, strain dbp3, stronger effect = lower value 0.975 | locus YGL086W, strain mad1, stronger effect = lower value 0.995 | locus YGL167C, strain pmr1, stronger effect = lower value 0.974 | locus YGL173C, strain kem1, stronger effect = lower value 1.01 | locus YGL227W, strain vid30, stronger effect = lower value 0.993 | locus YGL240W, strain doc1, stronger effect = lower value 1 | locus YGL248W, strain PDE1, stronger effect = lower value 1.01 | locus YGL253W, strain hxk2, stronger effect = lower value 0.986 | locus YGR078C, strain PAC10, stronger effect = lower value 1.01 | locus YGR135W, strain pre9, stronger effect = lower value 0.985 | locus YGR229C, strain SMI1, stronger effect = lower value 0.992 | locus YGR252W, strain gcn5, stronger effect = lower value 0.921 | locus YHR013C, strain ard1, stronger effect = lower value 0.938 | locus YHR027C, strain rpn1, stronger effect = lower value 1.01 | locus YHR030C, strain SLT2, stronger effect = lower value 1.01 | locus YHR079C, strain IRE1 (second series), stronger effect = lower value 0.978 | locus YHR079C, strain IRE1, stronger effect = lower value 1.03 | locus YHR094C, strain hxt1, stronger effect = lower value 0.983 | locus YHR129C, strain ARP1, stronger effect = lower value 0.999 | locus YHR142W, strain chs7, stronger effect = lower value 0.989 | locus YHR200W, strain rpn10, stronger effect = lower value 0.972 | locus YIL066C, strain RNR3, stronger effect = lower value 1.01 | locus YIL073C, strain SPO22, stronger effect = lower value 1.07 | locus YIL125W, strain kgd1, stronger effect = lower value 0.984 | locus YIR030C, strain dcg1, stronger effect = lower value 0.979 | locus YJL092W, strain hpr5, stronger effect = lower value 0.987 | locus YJL095W, strain BCK1 (second series), stronger effect = lower value 0.995 | locus YJL095W, strain BCK1, stronger effect = lower value 1 and 1.02 | locus YJL115W, strain asf1, stronger effect = lower value 0.996 | locus YJL129C, strain trk1, stronger effect = lower value 0.996 | locus YJL134W, strain LCB3, stronger effect = lower value 0.999 | locus YJL154C, strain vps35, stronger effect = lower value 0.975 | locus YJL164C, strain tpk1, stronger effect = lower value 0.993 | locus YJL166W, strain qcr8, stronger effect = lower value 0.991 | locus YJL168C, strain set2, stronger effect = lower value 0.979 | locus YJL187C, strain SWE1 (second series), stronger effect = lower value 1.01 | locus YJR043C, strain POL32, stronger effect = lower value 1.01 | locus YJR066W, strain TOR1, stronger effect = lower value 0.97 | locus YJR075W, strain HOC1, stronger effect = lower value 1.01
